According to PubChem BioAssay (NCATS):
Results filed as inconclusive are left out. Calls of active or inactive are those of the source. Calls come from the whole dose curve; as a rule, active = well fitted curve in the direction sought with a large enough effect; inconclusive = small, poorly fitted or top-dose-only effect, or another doubt; inactive = no such curve, though single readings can be large; an effect the other way counts as inactive or inconclusive.

Columns and labels:
[1] = molecular target: Arylsulfatase A (Homo sapiens) (UniProt P15289); assay: qHTS screen for enhancers of Arylsulfatase A (ASA1): LOPAC Validation Assay (AID 720538)
Procedure, shortened: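 SV40-transformed skin fibroblasts from an MLD patient (ASA-I179S) were treated with compounds for 48h at 37 degree C, then lysed with 0.5mM pNCS final substrate for 14h at room temperature; NaOH stop, fluorescence read (Ex=525 nm; Em=598 nm).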

[2] = qHTS for compounds that reverse cellular toxicity of Amyloid beta (A-beta) peptide in yeast: LOPAC Validation Assay (AID 720559)
Procedure, shortened: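 Yeast cells expressing toxic A-beta were combined with pinned compounds in growth medium and incubated 48 hr at 30 C. Growth was read as absorbance at 600 nm and normalized to DMSO and to an equimolar FeCl3/clioquinol positive control.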

[3] = qHTS for Activators of Parkin Expression: LOPAC Validation Assay (NLuc Reporter) (AID 720572)
Procedure, shortened: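 NLuc signal, read 10 min after reagent and following a prior FLuc read, is normalized to DMSO (0) and positive controls (100%). Cells: neuronal Parkin-promoter coincidence reporter line; compounds tested 7-point, 24 h, 37 C, 5% CO2.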

[4] = qHTS for Activators of Parkin Expression: LOPAC Validation Assay (FLuc Reporter) (AID 720573)
Procedure, shortened: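 Neuronal cell line stably carrying FLuc/NLuc coincidence reporter under Parkin promoter; cells plated 24 h, then compounds added in 7-point dose response for 24 h at 37 C. FLuc luminescence read; normalized to DMSO and positive control (100%).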

Measured: Potency

Sequence of Arylsulfatase A (Homo sapiens) (P15289 whole entry, looked up): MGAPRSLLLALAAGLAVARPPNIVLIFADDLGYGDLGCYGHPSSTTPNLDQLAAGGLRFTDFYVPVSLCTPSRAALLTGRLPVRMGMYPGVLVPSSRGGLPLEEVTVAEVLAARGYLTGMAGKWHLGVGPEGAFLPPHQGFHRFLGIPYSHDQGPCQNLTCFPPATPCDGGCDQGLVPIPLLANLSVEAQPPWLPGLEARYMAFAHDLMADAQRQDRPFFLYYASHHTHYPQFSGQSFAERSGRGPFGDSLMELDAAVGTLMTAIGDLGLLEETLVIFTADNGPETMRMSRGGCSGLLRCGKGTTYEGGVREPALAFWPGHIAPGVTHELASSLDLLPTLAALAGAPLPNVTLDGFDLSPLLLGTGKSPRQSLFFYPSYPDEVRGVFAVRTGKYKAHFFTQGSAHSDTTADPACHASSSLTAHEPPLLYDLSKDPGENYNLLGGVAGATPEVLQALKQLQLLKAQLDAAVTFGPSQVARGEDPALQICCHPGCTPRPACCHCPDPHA

CNc1ncnc2c1ncn2[C@H]1C[C@H](OP(=O)(O)O)[C@@H](COP(=O)(O)O)O1
inactive: all assays above

O=c1[nH]ccc2c(O)cccc12
inactive: all assays above

CCC1(O)CC2CN(CCc3c([nH]c4ccccc34)[C@@](C(=O)OC)(c3cc4c(cc3OC)N(C)C3[C@]45CCN4CC=C[C@@](CC)([C@@H](OC(C)=O)[C@]3(O)C(=O)OC)[C@H]45)C2)C1 (some centres not stated)
inactive: all assays above
